The text below walks through data of PubChem BioAssay AID624117 (National Center for Advancing Translational Sciences (NCATS), 2012).

Molecules are shown by their SMILES. Inconclusive results are not listed. Calls of active or inactive are those of the source. Calls follow the shape of the dose curve; as a rule, active = well fitted curve in the direction sought with a large enough effect; inconclusive = small, poorly fitted or top-dose-only effect, or another doubt; inactive = no such curve, though single readings can be large or run the other way.

The nature of this assay: qHTS Assay for Rab9 Promoter Activators: Hit Validation Using Renilla Luciferase Read-Out. Also: % of control where 0% means no effect. Particulars: Huh7 NPC1 promoter Renilla luciferase reporter, 24 h; series mostly up to 76.9 µM; activation (negative = inhibition): at the top concentration. The method, boiled down: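 Huh7 cells stably carrying NPC promoter-luciferase, 1,500 cells/well, exposed to compound for 24 h at 37 deg C. Luminescence read 10 min after […] addition; validation of firefly-read primary hits.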
In general terms: Quantitative high-throughput screening tests each substance at several concentrations.
Turning to `CC(Sc1nnc(C(F)(F)F)n1C)C(=O)Nc1ccc(S(N)(=O)=O)cc1` (configuration not stated), the “activation (negative = inhibition)” value was -17.9% (inactive).

For `NC(=O)C1(NC(=O)[C@@H]2CC3(CC(c4cccc(NC(=O)[C@@H]5CCC(=O)N5)c4)=NO3)CN2C(=O)c2ccccc2)CC1` (some centres not stated), the “activation (negative = inhibition)” value is 4.72% (inactive).

For `COc1ccc(S(=O)(=O)NC(C(=O)NCCc2ccccn2)C(C)C)cc1` (configuration not stated), the “activation (negative = inhibition)” value was -1.28% (inactive).

Turning to `CC1CCCN(S(=O)(=O)c2ccc(C(=O)Nc3nnc(-c4ccncc4)o3)cc2)C1` (configuration not stated), the “activation (negative = inhibition)” value was -97.9% (inactive).

With `Cc1ccc(C(=O)Nc2ccc(N3CCN(C)CC3)nc2)cc1`, the “activation (negative = inhibition)” value is -2.51% (inactive).

`COc1ccc([N+](=O)[O-])cc1COc1ccc2c(-c3ccccc3)cc(=O)oc2c1`: the “activation (negative = inhibition)” value is 3.67% (inactive).

Consider `NC(=O)C(=O)NN=C1C2CC3CC(C2)CC1C3`, for which the “activation (negative = inhibition)” value is -5.18% (inactive).

Take `COC(=O)c1sccc1NC(=S)OC`: the “activation (negative = inhibition)” value was -7.79% (inactive).

On to `CCOC(=O)CSc1nc2cc(C)ccc2cc1C#N`, for which the “activation (negative = inhibition)” value was -50.3% (inactive).

For `O=C(CSc1nnc(-c2ccccc2)o1)Nc1ccccc1F`, the “activation (negative = inhibition)” value is 10.4% (inactive).

With `Cc1[nH]n(-c2cccc3ccccc23)c(=O)c1/C=N/c1sc2c(c1C#N)CCC2`, the “activation (negative = inhibition)” value was -2.16% (inactive).

Take `O=C(O)C1=CC[C@@H](c2ccc(Cl)cc2)N(S(=O)(=O)c2ccc(Cl)cc2)[C@H]1c1ccccc1`: the “activation (negative = inhibition)” value is 1.45% (inactive).

Turning to `Fc1ccc(-c2nc3nc4ccccc4nc3n2Cc2ccco2)cc1`, the “activation (negative = inhibition)” value is -83.1% (inactive).

With `Cc1ccc(NC(=O)Nc2cccc3ccccc23)cc1`, the “activation (negative = inhibition)” value was -3.27% (inactive).

In the case of `N#C/C(=N\Nc1ccc(Cl)cc1)C(=N)N1CCCCC1`, the “activation (negative = inhibition)” value is -5.18% (inactive).

In the case of `CCC(C)(C)NC(=O)C(c1ccc(OC)cc1)N(Cc1cccs1)C(=O)CCC(=O)Nc1cc(C)on1` (configuration not stated), the “activation (negative = inhibition)” value is 4.13% (inactive).

Regarding `Cc1cccc(C)c1NC(=O)Nc1cccs1`, the “activation (negative = inhibition)” value is 19% (inactive).
